Records with an inconclusive call do not appear. A call without a number means that no potency is given here. Calls of active or inactive are those of the source. Calls follow the shape of the dose curve; as a rule, active = well fitted inhibition curve with a large enough effect; inconclusive = small, poorly fitted or top-dose-only effect; inactive = flat fitted curve, though single readings scatter.
Each compound was assayed against Calcium and integrin-binding protein 1 (Homo sapiens) (UniProt Q99828) (assay: Primary qHTS for Identification of Calcium Integrin Binding Protein 1 (CIB1) Competitor (AID 1508620;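 also: GST tagged CIB1 binding a fluorescein labelled alphaIIb integrin peptide tracer; top concentration of the series differs between compounds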)). Details: CIB1-GST / FITC-alphaIIb peptide fluorescence polarization; series mostly up to 114 µM.
Sequence of Calcium and integrin-binding protein 1 (Homo sapiens) (Q99828 whole entry, looked up): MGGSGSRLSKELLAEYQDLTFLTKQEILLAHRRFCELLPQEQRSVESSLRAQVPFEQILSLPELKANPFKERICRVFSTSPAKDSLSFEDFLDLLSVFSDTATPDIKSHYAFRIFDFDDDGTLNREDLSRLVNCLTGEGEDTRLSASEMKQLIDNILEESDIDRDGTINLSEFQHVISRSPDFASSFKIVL
Procedure, shortened: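 Fluorescence polarization competition: CIB1-GST (1 uM final) preincubated with compound 15 min at room temperature, then FITC-labeled alphaIIb peptide (100 nM final) added for another 15 min. Polarization read at Ex 480/Em 540.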

Structure (SMILES) | Potency
O=C(CNC(=O)c1ccc2cc[nH]c2c1)OC(C(=O)Nc1cc(C(F)(F)F)ccc1Cl)c1ccccc1 (stereo not given) | inactive
COc1cc(-c2ccc3ncnc(N(C)Cc4csc(C)n4)c3c2)cc(OC)c1OC | inactive
Cn1ccc2cc(-c3ccc4ncnc(NCc5cccs5)c4c3)ccc21 | inactive
CS(=O)(=O)c1ccc(C(=O)OCC(=O)N2Cc3ccccc3C2)cc1[N+](=O)[O-] | inactive
Cc1ccnc(NC(=S)N[C@H]2CCN(c3cccc(C(F)(F)F)c3)C2)c1 | inactive
Cc1cc(NCc2ccc(NC(=O)Cc3ccc(Cl)c(Cl)c3)cc2)no1 | inactive
CN(C)c1cccc(-c2csc(N3CCC(C(N)=O)CC3)n2)c1 | inactive
Cc1ccc(OCCn2c(CCNC(=O)c3cc([N+](=O)[O-])ccc3[N+](=O)[O-])nc3ccccc32)cc1 | inactive
S=c1[nH]c2ccccc2n1CCc1ccccc1 | inactive
c1nc(NCC2CC2)c2cc(-c3ccc4c(c3)OCO4)ccc2n1 | inactive
CC(C)(C)c1cccc(NC(=O)Nc2nnc(-c3ccncc3)s2)c1 | inactive
COc1cccc(CNc2ccc(S(=O)(=O)Nc3ccc(-c4ccccc4)cc3)cc2)c1O | inactive
O=C1CC(c2ccccc2)CC2=C1C1(CCCC1)N=C(Nc1nc3ccccc3o1)N2 (stereo not given) | inactive
O=C(Nc1ccc(F)c(F)c1)Nc1nnc(-c2ccncc2)s1 | inactive
COc1cc(-c2csc(N3CCC(C(N)=O)CC3)n2)cc(OC)c1OC | inactive
O=S(=O)(NCCCCNS(=O)(=O)c1c(F)cccc1F)c1ccc2c(c1)OCCO2 | inactive
CC(C)c1cc2c(s1)c1cnn(Cc3ccccc3F)c(=O)c1n2C | inactive
COc1cc(O)c(C(CC(=O)N2CCCC(CN3CCCCC3)C2)c2ccc3c(c2)OCO3)c(OC)c1 (stereo not given) | inactive
Cc1ccc(OCCn2c(CCNC(=O)NC3CCCCC3)nc3ccccc32)cc1 | inactive
O=C(Nc1ccc2ccccc2c1)Nc1nnc(-c2ccc(Cl)cc2Cl)s1 | inactive

Structure (SMILES) | Potency
COc1ccc(-c2nc3cccc(OC)c3c(=O)n2Cc2ccccc2)cc1COc1ccc(NC(C)=O)cc1 | inactive
CC(=O)c1cccc(-c2csc(N3CCC(C(N)=O)CC3)n2)c1 | inactive
Cc1cc2c(s1)c1cnn(Cc3ccc(Cl)c(F)c3)c(=O)c1n2C | inactive
Cc1ccccc1C(=O)N1CCc2cc(-n3cc(NC(=O)Cc4ccccc4)cn3)ccc21 | inactive
CN1C(=O)CCc2cc(S(=O)(=O)Nc3ccc(Cl)c(Cl)c3)ccc21 | inactive
O=C1CCCC2=C1C(c1cccnc1)N=C(Nc1nc3ccccc3o1)N2 (stereo not given) | inactive
COc1cc(-c2nc(Nc3ccc(F)c(F)c3)c3ccccc3n2)cc(OC)n1 | inactive
CC(C)(C)c1ccc(C(=O)Nc2ccc(-c3nc4ccccc4[nH]3)cc2)cc1 | inactive
Fc1cccc(Nc2nc(-c3ccncc3)nc3ccccc23)c1 | inactive
CN(C)c1cccc(-c2ncc(F)c(N3CCC(C(N)=O)CC3)n2)c1 | inactive
COc1cccc(CNc2ccc([S+](=O)([O-])Nc3ccccc3)cc2)c1Cl | inactive
COc1cccc(-c2ccc(=O)n(CC(=O)NCCc3ccccc3)n2)c1 | inactive
Cc1ccc(-c2nc3ccccc3[nH]2)cc1NC(=O)c1ccc(-c2cccc(Cl)c2)o1 | inactive
Cc1cc(C)n2ncc(C(=O)Nc3ccc(C(C)(C)C)cc3)c2n1 | inactive
Cc1nc(-c2ccccc2)oc1-c1ccc2ncnc(NCc3ncc[nH]3)c2c1 | inactive
O=S(=O)(NN1CCOCC1)c1ccc(Br)cc1 | inactive
Cc1ccnc(NC(=S)N2CCC(Nc3cccc(C(F)(F)F)c3)CC2)c1 | inactive
Cc1cc(C)nc(NC(=S)N2CCN(c3ccc4nncn4c3)CC2)c1 | inactive
Cc1cc(C)n2ncc(C(=O)Nc3ccc(C)c(C)c3)c2n1 | inactive
COc1ccccc1NC(=O)C(OC(=O)CNC(=O)c1ccccc1)c1ccccc1 (stereo not given) | inactive
